# Test results as given in the supplement of paper PMC4466140.
# How the values were obtained:
# Test in all cases: SPOT peptide array binding signal intensity (averaged, normalized) (arbitrary units (background-subtracted, floor 0; scale differs between SH3 domains)); higher = stronger binding of the SH3 domain to the peptide
# ScBbc1 = target: ScBbc1
# How it was run: (§1)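 Cellulose membranes carried synthetic 15-mer peptides with cysteines swapped for serines. These were incubated overnight at 4°C with 10 μg/ml of GST-fused SH3 domains from four yeast species in TBS-based blocking buffer. Binding signal, detected with anti-GST antibody and quantified in Genespotter, is the normalized, background-subtracted spot intensity averaged over replicates, in arbitrary units specific to each domain.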
# ScBem1-D1 = target: ScBem1-D1
# How it was run: as §1
# ScBzz1-D1 = target: ScBzz1-D1
# How it was run: as §1
# ScBzz1-D2 = target: ScBzz1-D2
# How it was run: as §1
# ScCyk3 = target: ScCyk3
# How it was run: as §1
# ScFus1 = target: ScFus1
# How it was run: as §1
# ScHof1 = target: ScHof1
# How it was run: as §1
# ScHse1 = target: ScHse1
# How it was run: as §1
# ScLsb1 = target: ScLsb1
# How it was run: as §1
# ScLsb2 = target: ScLsb2
# How it was run: as §1
# ScLsb3 = target: ScLsb3
# How it was run: as §1
# ScLsb4 = target: ScLsb4
# How it was run: as §1
# ScMyo3 = target: ScMyo3
# How it was run: as §1
# ScMyo5 = target: ScMyo5
# How it was run: as §1
# ScNbp2 = target: ScNbp2
# How it was run: as §1
# ScPex13 = target: ScPex13
# How it was run: as §1
# ScRvs167 = target: ScRvs167
# How it was run: as §1
# ScSho1 = target: ScSho1
# How it was run: as §1
# ScSla1-D1-D2 = target: ScSla1-D1-D2
# How it was run: as §1
# ScSla1-D3 = target: ScSla1-D3
# How it was run: as §1
# SpAbp1-D1 = target: SpAbp1-D1
# How it was run: as §1
# SpBbc1 = target: SpBbc1
# How it was run: as §1
# SpBzz1-D1 = target: SpBzz1-D1
# How it was run: as §1
# SpBzz1-D2 = target: SpBzz1-D2
# How it was run: as §1
# SpCyk3 = target: SpCyk3
# How it was run: as §1
# SpHof1 = target: SpHof1
# How it was run: as §1
# SpHof1-2 = target: SpHof1-2
# How it was run: as §1
# SpHof1-3 = target: SpHof1-3
# How it was run: as §1
# SpHse1 = target: SpHse1
# How it was run: as §1
# SpLsb1 = target: SpLsb1
# How it was run: as §1
# SpLsb4 = target: SpLsb4
# How it was run: as §1
# SpMyo1 = target: SpMyo1
# How it was run: as §1
# SpNbp2 = target: SpNbp2
# How it was run: as §1
# SpPex13 = target: SpPex13
# How it was run: as §1
# SpRvs167 = target: SpRvs167
# How it was run: as §1
# SpSla1-D1-D2 = target: SpSla1-D1-D2
# How it was run: as §1
# SpSla1-D3 = target: SpSla1-D3
# How it was run: as §1
binder,measurement,setting,value
TYNRTAFQIPGDQSI,SPOT peptide array binding signal intensity,ScBbc1,2.5
same,SPOT peptide array binding signal intensity,ScBem1-D1,11
same,SPOT peptide array binding signal intensity,ScBzz1-D1,40
same,SPOT peptide array binding signal intensity,ScBzz1-D2,13.5
same,SPOT peptide array binding signal intensity,ScCyk3,≤ 0
same,SPOT peptide array binding signal intensity,ScFus1,≤ 0
same,SPOT peptide array binding signal intensity,ScHof1,≤ 0
same,SPOT peptide array binding signal intensity,ScHse1,≤ 0
same,SPOT peptide array binding signal intensity,ScLsb1,142
same,SPOT peptide array binding signal intensity,ScLsb2,661
same,SPOT peptide array binding signal intensity,ScLsb3,≤ 0
same,SPOT peptide array binding signal intensity,ScLsb4,11.5
same,SPOT peptide array binding signal intensity,ScMyo3,3
same,SPOT peptide array binding signal intensity,ScMyo5,8.5
same,SPOT peptide array binding signal intensity,ScNbp2,≤ 0
same,SPOT peptide array binding signal intensity,ScPex13,≤ 0
same,SPOT peptide array binding signal intensity,ScRvs167,≤ 0
same,SPOT peptide array binding signal intensity,ScSho1,≤ 0
same,SPOT peptide array binding signal intensity,ScSla1-D1-D2,≤ 0
same,SPOT peptide array binding signal intensity,ScSla1-D3,0.5
same,SPOT peptide array binding signal intensity,SpAbp1-D1,≤ 0
same,SPOT peptide array binding signal intensity,SpBbc1,0.5
same,SPOT peptide array binding signal intensity,SpBzz1-D1,70
same,SPOT peptide array binding signal intensity,SpBzz1-D2,≤ 0
same,SPOT peptide array binding signal intensity,SpCyk3,≤ 0
same,SPOT peptide array binding signal intensity,SpHof1,1.75
same,SPOT peptide array binding signal intensity,SpHof1-2,5.25
same,SPOT peptide array binding signal intensity,SpHof1-3,0.25
same,SPOT peptide array binding signal intensity,SpHse1,50.2
same,SPOT peptide array binding signal intensity,SpLsb1,17.5
same,SPOT peptide array binding signal intensity,SpLsb4,≤ 0
same,SPOT peptide array binding signal intensity,SpMyo1,2.75
same,SPOT peptide array binding signal intensity,SpNbp2,≤ 0
same,SPOT peptide array binding signal intensity,SpPex13,≤ 0
same,SPOT peptide array binding signal intensity,SpRvs167,0.333
same,SPOT peptide array binding signal intensity,SpSla1-D1-D2,≤ 0
same,SPOT peptide array binding signal intensity,SpSla1-D3,≤ 0
